Pf growth 96h: P. falciparum growth inhibition at 96 hour, primary screen for plastid delayed-death inhibitors; P. falciparum luciferase reporter growth, 96 h; Potency, µM (series often up to 28.7 µM), hits mostly inhibitors; 320,000 tested, 6.9% active; AID 504834
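Infected RBCs, 2% Hct / 0.05% parasitemia final; luciferase-reporter P. falciparum; cpd 96 h, 37 C, 5% CO2; luciferase detection reagent; luminescence.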
AmpC inh no detg: blocks E. coli AmpC beta-lactamase in detergent-free assay. P00811. Potency, µM (highest dose often 57.1 µM), most hits filed as inhibitors. AID 485341. 330,000 tested, 0.52% active. AmpC nitrocefin hydrolysis, absorbance 480 nm, 0.0001% Triton; also: nearly all actives have a fitted effect of over 20% in size
Target sequence (P00811 whole entry, looked up): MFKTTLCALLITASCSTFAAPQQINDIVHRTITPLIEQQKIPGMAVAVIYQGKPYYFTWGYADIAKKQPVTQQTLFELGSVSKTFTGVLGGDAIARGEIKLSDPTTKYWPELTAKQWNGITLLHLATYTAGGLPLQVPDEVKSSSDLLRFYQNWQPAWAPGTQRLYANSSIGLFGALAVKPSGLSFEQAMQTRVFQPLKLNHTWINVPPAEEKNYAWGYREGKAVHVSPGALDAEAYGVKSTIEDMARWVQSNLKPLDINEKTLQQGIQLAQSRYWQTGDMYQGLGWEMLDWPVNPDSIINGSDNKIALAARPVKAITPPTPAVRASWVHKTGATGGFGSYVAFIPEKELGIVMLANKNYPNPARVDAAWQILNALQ
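20 mM phosphate pH 7.0 + 0.01% (detergent screen) or 0.0001% Triton X-100; 5.3 nM AmpC reagent; cpd preinc 15 min RT; nitrocefin (800 uM stock) to start; A480 q20 s × 4 min; Activity was normalised to no-enzyme and no-compound control wells.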
AmpC inh detg: inhibitors of E. coli AmpC beta-lactamase with detergent. P00811. AmpC hydrolysis of nitrocefin, absorbance 480 nm, 0.01% Triton. Potency, µM (series often up to 114 µM), hits mostly inhibitors. 370,000 tested, 0.041% active; also: nearly all actives have a fitted effect of over 25% in size
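AmpC (5.3 nM in the dispensed reagent) in 20 mM phosphate pH 7.0 with 0.01% (detergent screen) or 0.0001% Triton X-100 was preincubated with compounds for 15 min at room temperature. Nitrocefin was then added from an 800 uM solution, and hydrolysis was followed at 480 nm.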
AMA1 RON2 block: disrupts binding of P. falciparum AMA1 to RON2 | AlphaScreen AMA1-biotinylated RON2 peptide binding | Potency, µM (top dose mostly 58.2 µM), usual class: inhibitors | 360,000 tested, 0.2% active; also: nearly all actives have a fitted effect of over 45% in size
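AMA1 (3D7) with his tag at 25 nM final met compounds first, then biotinylated RON2 peptide at 25 nM; detection used donor plus acceptor beads, 10 µg/mL apiece, read by AlphaScreen after 30 min at room temperature.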
HCV inh: HCV inhibition; Potency, µM (doses to about 41.8 µM), most hits filed as inhibitors; 340,000 tested, 3.4% active; Huh7.5.1 HCVcc-Cre infection, luciferase reporter, 44 h
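Reporter virus HCVcc-Cre (~0.5 moi) infects cells exposed to compound; seeding density 1,000 cells/well with 4 h settling beforehand. Luminescence, 15 sec read, taken 44 h post-infection following a 15 min RT substrate incubation.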
Pf growth 48h: P. falciparum growth inhibition at 48 hours (one generation). P. falciparum luciferase growth in erythrocytes, 48 h. Potency, µM (titrated, usually from 28.7 µM), most hits filed as inhibitors. 310,000 tested, 5.9% active. AID 504832
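Erythrocytes infected with P. falciparum carrying an integrated firefly luciferase reporter (2% hematocrit, 0.1% parasitemia final) were exposed to compounds in RPMI 1640 with 0.5% Albumax at 37 C, 5% CO2. Growth inhibition was scored as reduced luminescence.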
Hits are given with their value; 0 = inactive; ? = inconclusive; - = no result shown; ! = a repeat was not active. In the library only some 11% were active in any assay of this set; here they are far more common. Calls follow the shape of the dose curve; as a rule, active = well fitted curve in the direction sought with a large enough effect; inconclusive = small, poorly fitted or top-dose-only effect, or another doubt; inactive = no such curve, though single readings can be large; an effect the other way counts as inactive or inconclusive.

SMILES	Pf growth 96h	AmpC inh no detg	AmpC inh detg	AMA1 RON2 block	HCV inh	Pf growth 48h
c1cc2ccc3ccc(CN4CCOCC4)c4ccc(c1)c2c34	?	0	0	0	10µM	0
COc1ccc(-c2cc(C(=O)Nc3ccc(C(N)=O)cc3)c3ccccc3n2)cc1OC	3.7µM	0	0	0	?	?
Cc1ccc(S(=O)(=O)N(C)C)cc1NC(=O)C(C)NC(C)c1cccs1 (stereo unspecified)	0	0	0	0	0	0
CC(=NCCc1c(C)[nH]c2ccc(C)cc12)C1=C(O)CC(c2ccccc2)CC1=O (stereo unspecified)	0	0	0	?	?	0
CC(C)(C)c1ccccc1OCCOCCNCc1ccccc1	0	0	0	0	0	8.3µM
C=CC[n+]1c(/C=C2\C=Cc3cc(C)ccc3N2CC)ccc2ccccc21	?	0	0	?	2.5µM	13µM
Cc1ccc(N2CC(NC(=O)c3ccc(S(=O)(=O)N(C)C)cc3)CC2=O)cc1C (stereo unspecified)	-	-	0	-	-	-
Cc1ccc(S(=O)(=O)N(CC(=O)Nc2ccc(F)cc2F)Cc2ccc(F)cc2)cc1	-	-	0	-	-	-
COc1ccccc1N1CCN(C(=O)c2ccc3nc(-c4ccco4)c(-c4ccco4)nc3c2)CC1	-	0	0	0	11µM!	?
CC(CNC(=O)c1nnc(Cc2ccc(F)cc2)o1)c1ccccc1 (stereo unspecified)	-	-	0	-	-	-
CCC(=O)N1CCc2cc(S(=O)(=O)NCCC(=O)Nc3ccc(C)cc3)ccc21	-	-	0	-	-	-
COc1ccc(S[C@@H](CCN2CC[C@H](C)CCC2=O)c2ccccc2)cc1	?	0	0	0	?	8.28µM
COc1ccccc1Cn1c(C)nc2ccccc21	0	0	0	0	0	0
CCC1(C)Cc2c(sc3nc(SCC(=O)O)[nH]c(=O)c23)CO1 (stereo unspecified)	8.28µM	0	0	0	0	0
CCOC(=O)C1(Cc2cccc(Cl)c2)CCCN(C(=O)c2cc(C)on2)C1 (stereo unspecified)	0	0	0	0	-	0
COc1cc(-c2nnc(COC(=O)c3cc(C)nc4ccc(C)cc34)o2)cc(OC)c1OC	14.7µM	0	0	0	0	-
c1cncc(-c2nc(NCC3COc4ccccc4O3)c3ccccc3n2)c1 (stereo unspecified)	8.3µM	0	0	0	11µM	-
O=C(Nc1ccc(F)cc1F)c1cc2nc3c(c(C(F)(F)F)n2n1)CCCC3	10.4µM	0	?	0	0	0
CN(C(=S)NC(=O)c1ccccc1Br)C1CCCCC1	4.7µM	0	0	0	0	0
CCc1c(C)c2ccc(OCC(=O)N(C)C)c(C)c2oc1=O	?	0	0	0	0	0
COC(=O)C1=C(c2ccc(F)cc2OCc2ccccc2)C[C@@H]2CC[C@H]1N2C(=O)NCCCOC(C)C	?	0	0	0	?	9.3µM
CC(=O)c1cccc(NC2c3ccccc3C(=O)N2Cc2ccco2)c1 (stereo unspecified)	0	0	0	0	?	0
Cc1ccc(N(CC(=O)Nc2cccc(Cl)c2C)S(=O)(=O)c2c(C)noc2C)cc1	-	-	0	-	-	-
CCCCN(CCCNC(=O)Cn1nc(CC)n2c(cc3sc(C)cc32)c1=O)Cc1ccccc1	0	0	0	0	8.91µM	?
COC(=O)C1=C(c2ccc(OC(F)(F)F)cc2)C[C@@H]2CC[C@H]1N2C(=O)N1CCCC1	?	0	0	0	13µM	?
SMILES	Pf growth 96h	AmpC inh no detg	AmpC inh detg	AMA1 RON2 block	HCV inh	Pf growth 48h
COCCC(=O)Nc1ccc2c(c1)CN(C(=O)c1ccc(CSC)o1)CC2	13µM	0	0	0	10µM	?
CC(=O)Nc1ccc(NC(=O)CSC2=NCCS2)cc1	0	0	0	0	0	0
C/C=C/C(=O)OCC(=O)Nc1nc2ccc(C)cc2s1	10µM	0	0	0	0	-
Cc1ccc(Cl)cc1NC(=O)C1CCCN(S(=O)(=O)c2c(C)noc2/C=C/N(C)C)C1 (stereo unspecified)	-	-	0	-	-	-
CC(C)CN(C(=O)c1ccco1)c1nc2ccccc2s1	0	0	0	0	0	?
CC(C)CN(C(=O)c1nn(C)c(=O)c2ccccc12)c1nc2ccccc2s1	-	0	0	0	0	10µM

Compound activity as filed in PubChem BioAssay.
